What all share (assay): DAPPL (digital affinity profiling via proximity ligation, sequencing); 10 mM Tris-HCl pH 7.5, 50 mM NaCl, 1 mM DTT, 4% glycerol, room temperature, 30 min; GST-TFs on glutathione beads, 16-mer random dsDNA library, 0.1% formaldehyde crosslink after washing; high values mean tight binding
Holding throughout (conditions): protein: recombinant; tags: N-terminal GST; dsDNA, one strand shown

One experiment has as its target T1, ELK1 (Homo sapiens, UniProt P19419 1-428).
T1 sequence: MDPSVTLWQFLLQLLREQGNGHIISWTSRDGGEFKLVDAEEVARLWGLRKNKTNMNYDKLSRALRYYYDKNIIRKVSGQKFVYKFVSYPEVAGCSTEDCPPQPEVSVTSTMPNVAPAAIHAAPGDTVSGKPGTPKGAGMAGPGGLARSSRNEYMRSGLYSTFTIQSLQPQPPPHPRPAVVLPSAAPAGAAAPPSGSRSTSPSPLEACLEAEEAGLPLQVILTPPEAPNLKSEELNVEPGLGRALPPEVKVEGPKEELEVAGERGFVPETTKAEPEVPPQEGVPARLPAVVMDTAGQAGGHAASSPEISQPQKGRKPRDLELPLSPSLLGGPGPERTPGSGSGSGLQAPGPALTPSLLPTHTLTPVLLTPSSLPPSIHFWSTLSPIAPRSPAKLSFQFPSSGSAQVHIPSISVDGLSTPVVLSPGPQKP
The essentials: (§1)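 Each value of binding signal is a hexamer's read frequency for a factor divided by the same hexamer's frequency in the tag-only sample. Barcoded, bead-captured GST fusions of human transcription factors made in yeast were pooled with that sample and incubated with 200 nmole of a random double-stranded 16-mer DNA library in Tris/NaCl/DTT/glycerol buffer at room temperature for 30 min. Washing, 0.1% formaldehyde crosslinking, proximity ligation, PCR and Illumina NextSeq500 sequencing followed.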

Another experiment concerns the target T2, GABPA (Homo sapiens, UniProt Q06546 1-454).
T2 sequence: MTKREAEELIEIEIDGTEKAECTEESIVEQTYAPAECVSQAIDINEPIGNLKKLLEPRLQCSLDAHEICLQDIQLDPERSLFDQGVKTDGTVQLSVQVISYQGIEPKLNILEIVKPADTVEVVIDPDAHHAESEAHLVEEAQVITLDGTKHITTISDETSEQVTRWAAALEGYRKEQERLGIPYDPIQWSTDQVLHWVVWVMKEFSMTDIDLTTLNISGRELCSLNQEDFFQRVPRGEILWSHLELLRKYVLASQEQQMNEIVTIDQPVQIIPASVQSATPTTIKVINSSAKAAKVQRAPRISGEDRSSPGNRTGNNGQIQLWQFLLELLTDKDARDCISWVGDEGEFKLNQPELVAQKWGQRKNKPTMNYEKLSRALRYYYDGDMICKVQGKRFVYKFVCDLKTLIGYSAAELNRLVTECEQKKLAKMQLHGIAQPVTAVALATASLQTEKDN
The essentials: as §1

The target of another experiment is T3, ERG (Homo sapiens, UniProt P11308 1-479).
T3 sequence: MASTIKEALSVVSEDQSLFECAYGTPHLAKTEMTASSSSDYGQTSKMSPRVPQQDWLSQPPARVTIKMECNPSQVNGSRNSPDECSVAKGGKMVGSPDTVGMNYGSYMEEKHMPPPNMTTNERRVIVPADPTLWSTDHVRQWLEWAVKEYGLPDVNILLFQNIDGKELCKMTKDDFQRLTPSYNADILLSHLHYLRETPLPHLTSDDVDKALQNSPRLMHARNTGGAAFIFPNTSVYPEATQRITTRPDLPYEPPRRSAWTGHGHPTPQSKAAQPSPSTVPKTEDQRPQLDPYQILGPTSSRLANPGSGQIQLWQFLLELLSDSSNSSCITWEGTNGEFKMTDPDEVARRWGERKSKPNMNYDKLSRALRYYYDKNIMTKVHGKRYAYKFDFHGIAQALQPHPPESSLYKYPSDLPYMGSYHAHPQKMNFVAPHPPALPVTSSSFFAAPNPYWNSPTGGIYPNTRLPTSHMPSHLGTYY
In a few lines:
as §1

Another experiment has as its target ELF1 (Homo sapiens, UniProt P32519 1-619). In a few lines: as §1
A further experiment has as its target T4, EHF (Homo sapiens, UniProt Q9NZC4 1-300).
T4 sequence: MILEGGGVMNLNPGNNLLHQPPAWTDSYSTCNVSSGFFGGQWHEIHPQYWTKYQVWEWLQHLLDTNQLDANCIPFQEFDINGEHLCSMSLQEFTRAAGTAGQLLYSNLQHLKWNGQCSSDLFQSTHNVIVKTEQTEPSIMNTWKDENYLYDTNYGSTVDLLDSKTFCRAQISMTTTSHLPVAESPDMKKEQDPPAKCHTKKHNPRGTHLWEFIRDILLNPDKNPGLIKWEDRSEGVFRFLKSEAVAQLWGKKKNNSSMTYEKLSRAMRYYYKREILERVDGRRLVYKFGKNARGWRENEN
The essentials: as §1

The target in the next experiment is SPI1 (Homo sapiens, UniProt P17947 1-270). The essentials:
as §1

For a further experiment, the target named is SPIB (Homo sapiens, UniProt Q01892 1-262). In a few lines:
as §1

The target in the next experiment is T5, SPIC (Homo sapiens, UniProt Q8N5J4 1-248).
T5 sequence: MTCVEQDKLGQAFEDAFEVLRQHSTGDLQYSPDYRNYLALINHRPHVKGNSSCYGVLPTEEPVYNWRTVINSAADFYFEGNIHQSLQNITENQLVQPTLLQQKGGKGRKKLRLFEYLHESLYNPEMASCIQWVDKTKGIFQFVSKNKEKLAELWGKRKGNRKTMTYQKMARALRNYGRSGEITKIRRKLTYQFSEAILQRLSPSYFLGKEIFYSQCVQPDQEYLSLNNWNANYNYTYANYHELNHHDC
The essentials: as §1

In the next experiment the target is T6, ELK4 (Homo sapiens, UniProt P28324-2 1-405).
T6 sequence: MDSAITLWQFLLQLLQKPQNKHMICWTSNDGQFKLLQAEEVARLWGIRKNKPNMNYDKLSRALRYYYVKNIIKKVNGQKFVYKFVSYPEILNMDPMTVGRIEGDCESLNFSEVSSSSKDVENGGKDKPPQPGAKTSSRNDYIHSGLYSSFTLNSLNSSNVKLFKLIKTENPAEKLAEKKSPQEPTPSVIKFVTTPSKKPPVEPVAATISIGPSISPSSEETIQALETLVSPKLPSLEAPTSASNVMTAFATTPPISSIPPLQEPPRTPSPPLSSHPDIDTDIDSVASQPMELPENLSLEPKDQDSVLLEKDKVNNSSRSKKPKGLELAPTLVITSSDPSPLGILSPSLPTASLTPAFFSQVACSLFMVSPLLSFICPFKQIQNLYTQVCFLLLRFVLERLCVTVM
The essentials: as §1

Another experiment concerns the target T7, ELF3 (Homo sapiens, UniProt P78545 1-371).
T7 sequence: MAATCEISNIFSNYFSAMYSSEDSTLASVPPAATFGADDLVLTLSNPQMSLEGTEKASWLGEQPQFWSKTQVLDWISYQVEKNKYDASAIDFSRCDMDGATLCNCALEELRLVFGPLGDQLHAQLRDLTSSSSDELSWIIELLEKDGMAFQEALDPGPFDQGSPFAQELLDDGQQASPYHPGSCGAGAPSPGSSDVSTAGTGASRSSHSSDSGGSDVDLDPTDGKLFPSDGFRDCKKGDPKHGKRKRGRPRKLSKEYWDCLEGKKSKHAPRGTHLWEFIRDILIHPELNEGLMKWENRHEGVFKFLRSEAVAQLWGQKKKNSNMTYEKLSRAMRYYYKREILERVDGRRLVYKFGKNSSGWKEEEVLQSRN
In a few lines: as §1

Another experiment deals with ETV1 (Homo sapiens, UniProt P50549 1-477). The essentials: as §1
Sequence of ETV1 (P50549 whole entry): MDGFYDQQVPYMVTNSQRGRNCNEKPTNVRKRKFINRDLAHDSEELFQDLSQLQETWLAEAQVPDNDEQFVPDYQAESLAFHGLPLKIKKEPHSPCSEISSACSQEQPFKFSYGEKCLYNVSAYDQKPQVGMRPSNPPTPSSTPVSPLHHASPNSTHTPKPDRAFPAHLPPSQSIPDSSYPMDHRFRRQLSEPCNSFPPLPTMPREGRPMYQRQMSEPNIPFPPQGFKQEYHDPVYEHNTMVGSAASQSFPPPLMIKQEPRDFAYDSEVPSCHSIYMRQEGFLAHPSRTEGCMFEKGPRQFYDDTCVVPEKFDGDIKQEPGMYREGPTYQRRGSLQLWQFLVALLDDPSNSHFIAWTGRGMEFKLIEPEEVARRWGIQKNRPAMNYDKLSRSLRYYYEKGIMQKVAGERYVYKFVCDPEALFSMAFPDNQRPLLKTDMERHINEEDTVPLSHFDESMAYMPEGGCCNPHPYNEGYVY
A further experiment addresses T8, ETV3L (Homo sapiens, UniProt Q6ZN32 1-361).
T8 sequence: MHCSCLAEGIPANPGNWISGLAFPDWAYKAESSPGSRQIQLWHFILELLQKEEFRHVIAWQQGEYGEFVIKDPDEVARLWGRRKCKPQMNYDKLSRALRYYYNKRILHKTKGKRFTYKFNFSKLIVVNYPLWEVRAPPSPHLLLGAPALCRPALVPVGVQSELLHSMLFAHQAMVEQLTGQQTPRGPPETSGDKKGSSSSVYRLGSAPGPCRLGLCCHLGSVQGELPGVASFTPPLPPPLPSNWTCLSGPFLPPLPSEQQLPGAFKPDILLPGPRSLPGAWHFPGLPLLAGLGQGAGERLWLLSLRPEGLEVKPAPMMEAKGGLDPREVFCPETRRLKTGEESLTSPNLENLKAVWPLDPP
The essentials:
as §1

A further experiment has as its target T9, ETV7 (Homo sapiens, UniProt Q9Y603 1-341).
T9 sequence: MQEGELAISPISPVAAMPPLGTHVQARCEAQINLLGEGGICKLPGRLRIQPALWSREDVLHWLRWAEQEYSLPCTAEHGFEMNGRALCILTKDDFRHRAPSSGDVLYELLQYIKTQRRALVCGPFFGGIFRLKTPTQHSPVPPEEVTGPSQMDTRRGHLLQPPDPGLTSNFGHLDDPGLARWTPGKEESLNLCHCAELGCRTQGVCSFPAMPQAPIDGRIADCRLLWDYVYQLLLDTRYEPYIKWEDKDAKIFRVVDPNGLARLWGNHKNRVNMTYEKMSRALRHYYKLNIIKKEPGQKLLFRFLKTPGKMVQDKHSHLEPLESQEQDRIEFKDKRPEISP
In a few lines:
as §1

A further experiment has as its target T10, ETV3 (Homo sapiens, UniProt P41162-2 1-143).
T10 sequence: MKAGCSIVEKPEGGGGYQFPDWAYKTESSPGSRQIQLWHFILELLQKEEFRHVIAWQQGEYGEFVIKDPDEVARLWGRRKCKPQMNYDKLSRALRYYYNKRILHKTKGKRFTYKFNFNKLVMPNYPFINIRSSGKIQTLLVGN
In a few lines:
as §1

A further experiment addresses ETV6 (Homo sapiens, UniProt P41212 1-452). The essentials:
as §1

Sequence of SPIB (Q01892 whole entry): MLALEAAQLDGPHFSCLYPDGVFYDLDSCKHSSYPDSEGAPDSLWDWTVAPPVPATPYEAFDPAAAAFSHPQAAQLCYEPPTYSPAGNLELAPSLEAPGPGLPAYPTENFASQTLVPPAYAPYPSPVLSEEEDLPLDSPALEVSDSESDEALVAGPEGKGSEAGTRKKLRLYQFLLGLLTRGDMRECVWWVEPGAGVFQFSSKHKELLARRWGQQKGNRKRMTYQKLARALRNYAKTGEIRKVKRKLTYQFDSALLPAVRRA
Sequence of ELF1 (P32519 whole entry): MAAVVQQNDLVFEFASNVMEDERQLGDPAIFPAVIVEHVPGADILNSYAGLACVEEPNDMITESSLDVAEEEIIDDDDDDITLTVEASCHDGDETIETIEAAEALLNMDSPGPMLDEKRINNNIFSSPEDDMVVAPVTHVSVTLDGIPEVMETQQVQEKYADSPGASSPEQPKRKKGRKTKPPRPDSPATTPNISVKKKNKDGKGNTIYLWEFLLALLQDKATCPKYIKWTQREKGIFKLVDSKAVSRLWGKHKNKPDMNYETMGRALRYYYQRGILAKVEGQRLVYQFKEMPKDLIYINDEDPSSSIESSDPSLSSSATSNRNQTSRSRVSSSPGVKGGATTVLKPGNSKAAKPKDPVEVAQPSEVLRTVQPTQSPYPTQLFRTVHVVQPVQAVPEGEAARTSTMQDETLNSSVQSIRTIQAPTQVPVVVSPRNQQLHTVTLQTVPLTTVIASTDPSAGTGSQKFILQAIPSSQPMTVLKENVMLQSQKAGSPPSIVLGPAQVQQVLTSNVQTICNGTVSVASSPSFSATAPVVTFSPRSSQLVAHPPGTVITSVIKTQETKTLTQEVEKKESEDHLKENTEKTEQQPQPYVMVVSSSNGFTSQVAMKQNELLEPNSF
Sequence of ETV6 (P41212 whole entry): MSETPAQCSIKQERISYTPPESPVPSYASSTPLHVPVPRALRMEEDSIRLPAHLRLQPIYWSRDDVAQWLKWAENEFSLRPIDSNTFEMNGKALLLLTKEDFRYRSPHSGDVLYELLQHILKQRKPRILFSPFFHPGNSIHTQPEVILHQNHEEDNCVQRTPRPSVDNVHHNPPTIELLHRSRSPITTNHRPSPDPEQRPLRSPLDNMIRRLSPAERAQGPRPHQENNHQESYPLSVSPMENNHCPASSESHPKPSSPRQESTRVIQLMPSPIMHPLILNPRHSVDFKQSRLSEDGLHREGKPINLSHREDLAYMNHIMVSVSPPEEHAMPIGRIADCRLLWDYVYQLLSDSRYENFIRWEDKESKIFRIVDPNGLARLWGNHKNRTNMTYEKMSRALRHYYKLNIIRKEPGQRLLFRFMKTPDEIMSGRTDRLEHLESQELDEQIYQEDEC

Take TAAAGG: the binding signal with ELK1 is 1.03 fold enrichment (6-mer frequency, TF over GST control); with GABPA it was 1.03 fold enrichment (6-mer frequency, TF over GST control); with ERG it was 1.03 fold enrichment (6-mer frequency, TF over GST control); in the experiment with ELF1 it was 1.08 fold enrichment (6-mer frequency, TF over GST control); with EHF, 1.12 fold enrichment (6-mer frequency, TF over GST control); with SPI1, 1.03 fold enrichment (6-mer frequency, TF over GST control). For the same sequence, the binding signal in the experiment with SPIB is 1.03 fold enrichment (6-mer frequency, TF over GST control); in the experiment with SPIC, 1.11 fold enrichment (6-mer frequency, TF over GST control); with ELK4, 1.07 fold enrichment (6-mer frequency, TF over GST control); with ELF3, 1.1 fold enrichment (6-mer frequency, TF over GST control); with ETV1, 1.03 fold enrichment (6-mer frequency, TF over GST control); with ETV3L, 1.04 fold enrichment (6-mer frequency, TF over GST control). For the same sequence, the binding signal was 1.09 fold enrichment (6-mer frequency, TF over GST control) with ETV7; 1.09 fold enrichment (6-mer frequency, TF over GST control) in the experiment with ETV3; 1.07 fold enrichment (6-mer frequency, TF over GST control) in the experiment with ETV6.
